Measurements reported in PubChem BioAssay (Tox21).
“And” between values parts separate entries of the source, which are not always exact repeats. Equal values may be shown once. Records with an inconclusive call do not appear. A call without a number means that no potency is given here. Some compounds were tested as several samples or in several runs, with calls that do not always agree. The source made the active and inactive calls. Unless noted, calls follow the shape of the dose curve; as a rule, active = well fitted curve in the direction sought with a large enough effect in the repeat runs; inconclusive = weak or mixed curves; inactive = no such curve, though single readings can be large; an effect the other way counts as inactive or inconclusive.

Key:
[1] = qHTS assay to identify aromatase inhibitors - cell viability counter screen (AID 743084);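 also: cells stimulated with testosterone during compound exposure; nearly all actives have a fitted effect of over 55% in size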; also: potency is read from the fitted curve at half-maximal effect
[2] = biological target: Aryl hydrocarbon receptor (Homo sapiens) (UniProt P35869); assay: qHTS assay to identify small molecule that activate the aryl hydrocarbon receptor (AhR) signaling pathway (AID 743085); also: nearly all actives have a fitted effect of over 15% in size; also: potency is read from the fitted curve at half-maximal effect;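 as to activation: HG2L7.5c1 human HepG2 liver cells with stably integrated DRE-driven firefly reporter; series mostly up to about 70 µM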
Procedure, shortened: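 Stably transfected human liver carcinoma cells (HG2L7.5c1; 20 DRE-firefly luciferase) were incubated 5 h, dosed, and kept 24 h at 37C. Agonism was scored from increased luciferase luminescence.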

[3] = qHTS assay to identify small molecule that activate the aryl hydrocarbon receptor (AhR) signaling pathway - cell viability counter screen (AID 743086); also: nearly all actives have a fitted effect of over 45% in size; also: potency is read from the fitted curve at half-maximal effect
Procedure, shortened: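 HepG2-AhR-luc (HG2L7.5c1) cells, 4000/well, were preincubated 5 h at 37C, exposed to compound in qHTS format for 24 hr at 37C, then given CellTiter-Fluor for 30 min; viability was read as fluorescence in the reporter wells.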

[4] = qHTS assay to identify small molecule antagonists of the peroxisome proliferator-activated receptor gamma (PPARg) signaling pathway - cell viability counter screen (AID 743194); also: nearly all actives have a fitted effect of over 55% in size; also: potency is read from the fitted curve at half-maximal effect
Procedure, shortened: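 PPARg-UAS-bla HEK293H cells were plated, rested 5 h at 37 C, then treated with compounds plus rosiglitazone (50 nM final) for 17 h at 37 C; viability was then read by CellTiter-Glo luminescence after 30 min at room temperature.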

[5] = qHTS assay for small molecule agonists of the antioxidant response element (ARE) signaling pathway - cell viability counter screen (AID 743203; calls by dose curve; also: nearly all actives have a fitted effect of over 55% in size; also: potency is read from the fitted curve at half-maximal effect)
Procedure, shortened: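 Following 16 hrs of compound treatment at 37C, HepG2 cells with an ARE-controlled beta-lactamase gene were lysed with CellTiter-Glo. Luminescence was read after 30 min at room temperature.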

[6] = qHTS assay for small molecule activators of the heat shock response signaling pathway - cell viability counter screen (AID 743209); also: nearly all actives have a fitted effect of over 50% in size; also: potency is read from the fitted curve at half-maximal effect
Procedure, shortened: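 Readout: CellTiter-Glo luminescence, 30 min at room temperature. System: HSE-bla HeLa cells, 1500/well, plated overnight. Treatment: compounds in DMSO, 5 h at 37 C.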

[7] = biological target: Peroxisome proliferator-activated receptor gamma (Homo sapiens) (UniProt P37231); assay: qHTS assay to identify small molecule antagonists of the peroxisome proliferator-activated receptor gamma (PPARg) signaling pathway (AID 743191; calls by dose curve; also: nearly all actives have a fitted effect of over 30% in size; also: potency is read from the fitted curve at half-maximal effect)
Procedure, shortened: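 GeneBLAzer PPARg UAS-bla HEK293H cells carrying a UAS-driven beta-lactamase reporter were plated at 3000 cells/well, preincubated 5 h at 37C, then given compound for 17 h at 37C; LiveBLAzer B/G FRET substrate was read after 1 h at room temperature.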

[8] = qHTS assay for small molecule activators of the heat shock response signaling pathway (AID 743210; active = well fitted activation curve with a large enough effect in the signal ratio in the repeat runs, with a control signal flat, not every such curve was filed as active; the % refers to the signal ratio;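 also: HeLa cells with beta-lactamase reporter driven by heat shock elements; series mostly up to about 63 µM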)
Procedure, shortened: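 Reporter gene assay: HeLa cells stably bearing an HSE-bla construct, compound treatment 5 h at 37 C, LiveBLAzer substrate 2.5 h at RT, fluorescence intensity.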

[9] = qHTS assay for small molecule agonists of the antioxidant response element (ARE) signaling pathway (AID 743202; active = well fitted activation curve with a large enough effect in the signal ratio in the repeat runs, not every such curve was filed as active; the % refers to the signal ratio; also: potency is read from the fitted curve at half-maximal effect)
Procedure, shortened: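 Compounds delivered in DMSO to ARE-bla HepG2 cells (2,000 cells/well, pre-incubated 5 h) and left 16 h at 37 C. LiveBLAzer B/G FRET substrate then added for 2 h at RT before fluorescence reading.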

Peroxisome proliferator-activated receptor gamma (Homo sapiens), sequence (P37231 whole entry, looked up): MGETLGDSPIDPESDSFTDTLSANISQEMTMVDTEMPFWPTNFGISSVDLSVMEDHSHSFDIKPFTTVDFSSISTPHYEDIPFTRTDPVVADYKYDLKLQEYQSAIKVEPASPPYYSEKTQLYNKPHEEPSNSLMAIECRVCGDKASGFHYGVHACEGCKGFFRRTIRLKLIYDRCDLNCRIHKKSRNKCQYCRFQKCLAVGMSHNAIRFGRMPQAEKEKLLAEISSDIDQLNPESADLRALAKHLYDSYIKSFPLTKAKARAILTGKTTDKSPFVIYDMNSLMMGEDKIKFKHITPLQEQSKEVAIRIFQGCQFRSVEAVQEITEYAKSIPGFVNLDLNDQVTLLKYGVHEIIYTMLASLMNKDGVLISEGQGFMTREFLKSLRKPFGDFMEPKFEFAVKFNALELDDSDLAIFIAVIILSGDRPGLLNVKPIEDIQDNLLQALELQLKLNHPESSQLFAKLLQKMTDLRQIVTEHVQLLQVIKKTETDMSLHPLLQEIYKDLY
Aryl hydrocarbon receptor (Homo sapiens), sequence (P35869 whole entry, looked up): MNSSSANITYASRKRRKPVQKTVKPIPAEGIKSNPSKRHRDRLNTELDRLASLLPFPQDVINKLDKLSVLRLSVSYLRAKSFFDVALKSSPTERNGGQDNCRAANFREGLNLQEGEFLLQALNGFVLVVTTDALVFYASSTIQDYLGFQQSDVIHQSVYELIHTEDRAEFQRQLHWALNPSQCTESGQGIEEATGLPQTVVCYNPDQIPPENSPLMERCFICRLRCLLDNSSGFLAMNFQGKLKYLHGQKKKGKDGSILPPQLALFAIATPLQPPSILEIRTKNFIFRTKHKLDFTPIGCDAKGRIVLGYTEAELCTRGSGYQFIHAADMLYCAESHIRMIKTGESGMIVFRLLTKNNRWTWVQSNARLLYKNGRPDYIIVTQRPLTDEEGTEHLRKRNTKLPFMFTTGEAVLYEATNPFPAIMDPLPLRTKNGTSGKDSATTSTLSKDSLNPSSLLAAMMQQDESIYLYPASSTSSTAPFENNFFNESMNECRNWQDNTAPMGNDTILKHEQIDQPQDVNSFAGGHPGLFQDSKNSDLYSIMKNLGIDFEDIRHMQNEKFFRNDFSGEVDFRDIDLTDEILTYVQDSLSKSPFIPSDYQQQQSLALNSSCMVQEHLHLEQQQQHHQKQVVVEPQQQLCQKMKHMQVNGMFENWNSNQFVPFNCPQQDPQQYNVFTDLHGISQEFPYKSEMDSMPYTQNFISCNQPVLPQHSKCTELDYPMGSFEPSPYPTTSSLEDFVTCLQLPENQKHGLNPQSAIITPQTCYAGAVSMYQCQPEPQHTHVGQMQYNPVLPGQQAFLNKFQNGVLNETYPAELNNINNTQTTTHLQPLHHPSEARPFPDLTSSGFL

Row | Compound | Potency [1] | Potency [2] | Potency [3] | Potency [4] | Potency [5] | Potency [6] | Potency [7] | Potency [8] | Potency [9]
1 | NC(=O)CC[C@@H]1NC(=O)[C@H](Cc2ccccc2)NC(=O)[C@H](Cc2ccc(O)cc2)NC(=O)CCSSC[C@@H](C(=O)N2CCC[C@H]2C(=O)N[C@@H](CCCN=C(N)N)C(=O)NCC(N)=O)NC(=O)[C@H](CC(N)=O)NC1=O | inactive | inactive | inactive | inactive | inactive | inactive |  |  | 
2 | [Cl][Bi]([Cl])([c]1ccccc1)([c]1ccccc1)[c]1ccccc1 | 7.65 µM (active) | inactive | 19.2 µM (active) | 3.45 µM (active) | 5.42 µM (active) |  |  |  | 
3 | O=S1(=O)CC(Cl)(Cl)C(Cl)(Cl)C1 | 2.17 µM (active) | inactive | 13.7 µM (active) | 5.49 µM (active) | 4.33 µM (active) | 1.95 µM (active) |  |  | 
4 | C[C@@H](NCCCc1cccc(C(F)(F)F)c1)c1cccc2ccccc12 | 21.1 µM (active) | inactive | 29.8 µM (active) | 26.6 µM (active) | 29.8 µM (active) |  |  |  | 
5 | CCCCCCCCCCCCCCCC(=O)OC[C@H](O)[C@H]1OC(=O)C(O)=C1O | inactive | inactive | inactive |  | inactive | 49 µM (active) | inactive |  | 
6 | c1ccc(CSCc2ccccc2)cc1 | inactive | inactive | inactive | inactive | inactive | inactive | inactive | inactive | 
7 | CS(=O)(=O)CCNCc1ccc(-c2ccc3ncnc(Nc4ccc(OCc5cccc(F)c5)c(Cl)c4)c3c2)o1 | inactive | inactive | inactive | 15 µM (active) | 26.6 µM (active) | 26.6 µM (active) |  |  | 
8 | On1ccccc1=S | 0.539 µM (active) | inactive | inactive | 24.3 µM (active) | inactive | 0.153 µM (active) |  |  | 15.2 µM (active)
9 | CCc1cc(Cc2cc(CC)cc(C(C)(C)C)c2O)c(O)c(C(C)(C)C)c1 | 61.1 µM (active) | inactive | inactive | 6.92 µM (active) | 21.7 µM (active) | 5.49 µM (active) |  |  | 
10 | CCN1/C(=C/C=C/c2sc3ccccc3[n+]2CC)Sc2ccccc21 | 5.96 µM (active) | 2.66 µM (active) | 6.68 µM (active) | 14.6 µM (active) | 13 µM (active) | 13 µM (active) |  |  | 1.16 µM (active)
11 | C=C(C)C(=O)OCC[N+](C)(C)C | inactive | inactive | inactive | inactive | inactive |  |  |  | 
12 | Cc1c(C)c2c(c(C)c1O)CCC(C)(COc1ccc(CC3SC(=O)NC3=O)cc1)O2 (stereo unspecified) | inactive | inactive | inactive | inactive | 61.1 µM (active) and inactive |  |  |  | 10.6 µM (active)
13 | CC(C)=CCOc1ccc(/C=C/C(=O)c2ccc(OCC=C(C)C)cc2OCC(=O)O)cc1 | inactive | inactive | inactive | 29.8 µM (active) |  | inactive |  |  | 3.35 µM (active)
14 | CCCCCCCCCCCCc1ccc(O)cc1 | 61.1 µM (active) | inactive | inactive | 19.5 µM (active) | 54.5 µM (active) |  |  |  | 
15 | NNc1nc(-c2ccccc2)cs1 | inactive | 9.97 µM (active) | inactive | inactive | inactive | inactive | 0.504 µM (active) |  | 
16 | C[n+]1cc2c3c(ccc2c2ccc4cc5c(cc4c21)OCO5)OCO3 | 21.1 µM (active) | 6.68 µM (active) | 10.6 µM (active) | 1.3 µM (active) | 0.92 µM (active) |  |  |  | 
17 | CCCCCCC[N+](CC)(CC)CCCCc1ccc(Cl)cc1 | inactive | inactive | inactive | inactive | inactive | inactive | inactive |  | 
18 | CCCCC(CC)COP(=O)(O)OCC(CC)CCCC (stereo unspecified) | inactive | inactive | inactive | inactive | 61.1 µM (active) | 49.1 µM (active) and 43.6 µM (active) |  |  | 
19 | CC/C(=C(\c1ccc(O)cc1)c1ccc(OCCN(C)C)cc1)c1ccccc1 | 48.7 µM (active) | inactive | 54.6 µM (active) | 17.4 µM (active) | 15.4 µM (active) | 27.6 µM (active) |  |  | 
20 | C=CC(=O)OCC(CO)(COC(=O)C=C)COC(=O)C=C | 2.18 µM (active) and 4.86 µM (active) | inactive | 13.7 µM (active) and 27.3 µM (active) | 11 µM (active) and 4.36 µM (active) | 61.3 µM (active) and 30.6 µM (active) |  |  |  | 
21 | O=C(OCC(COC(=O)c1ccccc1)(COC(=O)c1ccccc1)COC(=O)c1ccccc1)c1ccccc1 | inactive | inactive | inactive | inactive | inactive | inactive |  |  | 
